From PubChem BioAssay AID1159580 (chemical genetic matrix, 2015)
Where “and” joins values, the source holds several entries; their conditions need not be identical. Equal entries are not always repeated. In all, about 5,500 compounds went through this assay and about 2,000 (36%) were called active. Another 18% or so got no clear call; they are omitted. No stated cut-off is given here; in the data, active means normalized growth mostly below about 0.91 (no sharp cut-off); inconclusive means no clear call, values can overlap the other calls; inactive means mostly above about 0.92. The list shows a part of the results.

Experiment: chemical genetic growth profiling, strain panel (AID 1159580);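 further: tested at 20 µM; growth read once vehicle control cultures reached saturation at 30 °C; 1 = growth at the plate median or of vehicle wells; lower values mean less growth of the strain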
Conditions: S. cerevisiae deletion strains, growth OD

Measured: normalized growth

CN(C)[C@@H]1C(=O)C(C(N)=O)=C(O)[C@@]2(O)C(=O)C3=C(O)c4c(O)cccc4[C@@](C)(O)[C@H]3[C@H](O)[C@@H]12
inactive: locus YAL013W, strain DEP1, hits give low values 1.01 | locus YAL021C, strain ccr4, hits give low values 1.02 | locus YAL026C, strain drs2, hits give low values 1.01 | locus YAL030W, strain snc1, hits give low values 1 | locus YBL061C, strain skt5, hits give low values 1.02 | locus YBR009C, strain hhf1, hits give low values 1.01 | locus YBR021W, strain FUR4, hits give low values 0.99 | locus YBR023C, strain chs3, hits give low values 1.02 | locus YBR171W, strain sec66, hits give low values 1.02 | locus YBR229C, strain ROT2, hits give low values 1 | locus YBR231C, strain swc5, hits give low values 0.991 | locus YBR279W, strain paf1, hits give low values 1.02 | locus YCL011C, strain gbp2, hits give low values 1.01 | locus YCL016C, strain dcc1, hits give low values 1.01 | locus YCL029C, strain bik1, hits give low values 0.998 | locus YCL061C, strain MRC1, hits give low values 1.01 | locus YCL069W, strain vba3, hits give low values 1.02 | locus YCR088W, strain abp1, hits give low values 1.02 | locus YDL005C, strain med2, hits give low values 1.02 | locus YDL035C, strain GPR1, hits give low values 1 | locus YDL040C, strain nat1, hits give low values 1.03 | locus YDL074C, strain BRE1, hits give low values 1.01 | locus YDL101C, strain DUN1, hits give low values 1.01 | locus YDL134C, strain PPH21, hits give low values 0.995 | locus YDL185W, strain tfp1, hits give low values 0.988 | locus YDL192W, strain arf1, hits give low values 0.998 | locus YDR001C, strain nth1, hits give low values 1.02 | locus YDR069C, strain doa4, hits give low values 1 | locus YDR101C, strain arx1, hits give low values 1.01 | locus YDR137W, strain rgp1, hits give low values 0.975 | locus YDR150W, strain NUM1, hits give low values 1.01 | locus YDR159W, strain sac3, hits give low values 1.05 | locus YDR162C, strain NBP2, hits give low values 0.992 | locus YDR195W, strain ref2 1.01 | locus YDR297W, strain sur2, hits give low values 1.02 | locus YDR318W, strain mcm21, hits give low values 0.999 | locus YDR334W, strain swr1, hits give low values 1.01 | locus YDR335W, strain msn5, hits give low values 1.02 | locus YDR388W, hits give low values 1 | locus YDR392W, strain spt3, hits give low values 1.02 | locus YDR502C, strain sam2, hits give low values 0.994 | locus YEL003W, strain gim4, hits give low values 1.01 | locus YEL037C, strain rad23, hits give low values 1.02 | locus YEL061C, strain CIN8 (second series), hits give low values 1.01 | locus YEL061C, strain CIN8, hits give low values 1 | locus YER015W, strain faa2, hits give low values 1.01 | locus YER016W, strain bim1, hits give low values 1 | locus YER110C, hits give low values 1 | locus YER111C, strain swi4, hits give low values 1.01 | locus YER155C, strain BEM2 (second series), hits give low values 0.995 | locus YER155C, strain BEM2, hits give low values 1.01 | locus YER167W, strain BCK2, hits give low values 1.01 | locus YFR010W, strain ubp6, hits give low values 1 | locus YGL078C, strain dbp3, hits give low values 0.984 | locus YGL086W, strain mad1, hits give low values 0.982 | locus YGL167C, strain pmr1, hits give low values 1.01 | locus YGL173C, strain kem1, hits give low values 1 | locus YGL227W, strain vid30, hits give low values 1.04 | locus YGL240W, strain doc1, hits give low values 1.01 | locus YGL248W, strain PDE1, hits give low values 1 | locus YGL253W, strain hxk2, hits give low values 1.02 | locus YGR078C, strain PAC10, hits give low values 1 | locus YGR135W, strain pre9, hits give low values 0.987 | locus YGR252W, strain gcn5, hits give low values 0.967 | locus YHR013C, strain ard1, hits give low values 1 | locus YHR027C, strain rpn1, hits give low values 1.02 | locus YHR030C, strain SLT2, hits give low values 1 and 0.979 | locus YHR079C, strain IRE1 (second series), hits give low values 0.992 | locus YHR079C, strain IRE1, hits give low values 0.98 | locus YHR094C, strain hxt1, hits give low values 0.999 | locus YHR129C, strain ARP1, hits give low values 1.01 | locus YHR142W, strain chs7, hits give low values 1.05 | locus YHR200W, strain rpn10, hits give low values 1 | locus YIL066C, strain RNR3, hits give low values 1 | locus YIL073C, strain SPO22, hits give low values 1.02 | locus YIL125W, strain kgd1, hits give low values 0.998 | locus YIR030C, strain dcg1, hits give low values 0.997 | locus YJL092W, strain hpr5, hits give low values 1.02 | locus YJL095W, strain BCK1 (second series), hits give low values 1.02 | locus YJL095W, strain BCK1, hits give low values 0.987 and 0.979 | locus YJL115W, strain asf1, hits give low values 1.03 | locus YJL129C, strain trk1, hits give low values 1.05 | locus YJL134W, strain LCB3, hits give low values 1.01 | locus YJL154C, strain vps35, hits give low values 1.04 | locus YJL164C, strain tpk1, hits give low values 0.997 | locus YJL166W, strain qcr8, hits give low values 1.03 | locus YJL168C, strain set2, hits give low values 0.998 | locus YJL187C, strain SWE1 (second series), hits give low values 1.01 | locus YJR043C, strain POL32, hits give low values 0.992 | locus YJR066W, strain TOR1, hits give low values 0.928
